PubChem BioAssay
For part of these data: Potency and affinity values are given separately. Calls of active or inactive are those of the source.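 How the source made its calls, unless noted: active means compound raising the membrane signal above positive-control mean plus 3 SD in both repeats, and a primary screen hit; inactive means the rest.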

What was measured:
[1] = system: TRPC4 beta (transient receptor potential cation channel C4), mouse; experiment: activators of mouse TRPC4 channel, confirmation, cell-based, Fluo4 calcium, HEK293 TRPC4beta/mu-opioid, duplicates, 10 µM (AID 2426;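 active means fluorescence ratio normalized to control raised more than 50% in primary screen plus both repeat runs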;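 on activation: percent rise of integrated ratio over buffer wells lacking compound which define 0%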); settings: Fluo4 calcium fluorescence, at 10 µM; hits give high values
[2] = system: transient receptor potential cation channel C4 beta (TRPC4), mouse; experiment: activators of mouse TRPC4 channel, confirmation, cell-based, second round, Fluo4, HEK293 TRPC4beta/mu-opioid, 1 µM (AID 2461;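 active means primary screen active and over 50% activation in each of two duplicate runs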;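 on activation: 0% = wells without test compound as baseline of integrated fluorescence ratio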); settings: Fluo4 calcium fluorescence, at 1 µM; hits give high values
[3] = system: TRPC4 (transient receptor potential cation channel C4 beta), mouse; experiment: positive allosteric modulators of mouse TRPC4, confirmation, cell-based, second round, Fluo-4, HEK293 TRPC4beta/mu-opioid, 1 µM (AID 2554;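 active means primary screen hit whose fluorescence ratio, in both repeats, exceeds the weak agonist control mean by 3 SD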); settings: DAMGO EC20, Fluo-4 calcium flux, at 1 µM; hits give high values
[4] = system: TRPC4 beta (transient receptor potential cation channel C4), mouse; experiment: positive allosteric modulators of mouse TRPC4, confirmation, cell-based, Fluo-4, HEK293 TRPC4beta/mu-opioid (AID 2555;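 active means primary screen hit whose calcium fluorescence ratio, in both repeats, exceeds the weak agonist control mean by 3 SD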); settings: DAMGO EC20, Fluo-4 calcium flux, at 10 µM; hits give high values
[5] = target: Short transient receptor potential channel 4 (Mus musculus) (UniProt Q9QUQ5); experiment: inhibitors of mouse TRPC4 channel, confirmation, cell-based, Fluo4, HEK293 TRPC4beta/mu-opioid (AID 2636;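 active means calcium signal cut by more than 3 SD below the full-agonist control yet still positive, in both repeats and the earlier primary screen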); settings: DAMGO, Fluo4 calcium flux, at 10 µM; hits give high values
Short transient receptor potential channel 4 (Mus musculus), sequence (Q9QUQ5 whole entry, looked up): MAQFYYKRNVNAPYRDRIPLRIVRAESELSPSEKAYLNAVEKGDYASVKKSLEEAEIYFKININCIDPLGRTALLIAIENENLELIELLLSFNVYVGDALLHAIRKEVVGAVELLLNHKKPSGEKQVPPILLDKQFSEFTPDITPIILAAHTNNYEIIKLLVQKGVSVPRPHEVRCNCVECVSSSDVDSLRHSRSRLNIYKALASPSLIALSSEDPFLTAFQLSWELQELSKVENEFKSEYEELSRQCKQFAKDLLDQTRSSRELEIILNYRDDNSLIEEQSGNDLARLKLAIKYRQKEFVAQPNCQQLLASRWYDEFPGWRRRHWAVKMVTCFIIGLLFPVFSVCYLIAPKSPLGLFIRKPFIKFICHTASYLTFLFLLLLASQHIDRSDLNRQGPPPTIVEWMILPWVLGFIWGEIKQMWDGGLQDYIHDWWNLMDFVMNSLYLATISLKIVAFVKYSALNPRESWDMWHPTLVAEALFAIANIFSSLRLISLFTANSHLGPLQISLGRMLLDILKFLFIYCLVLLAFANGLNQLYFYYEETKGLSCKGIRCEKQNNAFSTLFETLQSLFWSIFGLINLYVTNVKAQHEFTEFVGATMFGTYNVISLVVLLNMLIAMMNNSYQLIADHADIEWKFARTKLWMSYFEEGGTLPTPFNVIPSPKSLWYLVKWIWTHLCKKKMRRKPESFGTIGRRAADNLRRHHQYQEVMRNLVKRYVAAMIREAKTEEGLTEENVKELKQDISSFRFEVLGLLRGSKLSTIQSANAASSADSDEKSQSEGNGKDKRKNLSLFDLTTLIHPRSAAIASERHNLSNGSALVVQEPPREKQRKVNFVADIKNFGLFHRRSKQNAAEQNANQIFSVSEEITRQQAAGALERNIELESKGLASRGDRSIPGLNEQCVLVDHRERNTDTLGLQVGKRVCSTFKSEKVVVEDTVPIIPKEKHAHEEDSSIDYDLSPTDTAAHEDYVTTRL

[6] = target: Short transient receptor potential channel 4 (Mus musculus) (UniProt Q9QUQ5); experiment: inhibitors of mouse TRPC4 channel, confirmation, cell-based, second round, Fluo4, HEK293 TRPC4beta/mu-opioid, 1 µM (AID 2637;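 active means calcium signal ratio cut to more than 3 SD under the fully stimulated control mean yet still positive, in both repeats and the primary screen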); settings: Fluo4 calcium flux, DAMGO, at 1 µM; hits give high values
[7] = target: Short transient receptor potential channel 4 (Mus musculus) (UniProt Q9QUQ5); experiment: TRPC4 positive allosteric modulators, dose response, cell-based, HEK293 TRPC4/mu-opioid, Fluo-4 calcium, EC20 DAMGO (AID 434941;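 active means earlier screen potentiator hit that boosts the TRPC4 ion channel at some dose, with a dose response; inactive means no potentiation, no dose response, or not a prior hit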;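 further: calcium entry triggered by an EC20 dose of DAMGO at the co-expressed mu-opioid receptor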)
[8] = target: Short transient receptor potential channel 4 (Mus musculus) (UniProt Q9QUQ5); experiment: mouse TRPC4 channel inhibitors, dose response, cell-based, HEK293 TRPC4/mu-opioid, Fluo-4 calcium (AID 434942;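 active means primary screen inhibitor hit that blocks the TRPC4 channel at some tested dose, yielding a dose curve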)
[9] = target: Short transient receptor potential channel 6 (Mus musculus) (UniProt Q61143); experiment: inhibition of mouse TRPC6 channel, confirmation, selectivity assay for TRPC4 inhibitor project, cell-based, HEK293, membrane potential dye, duplicate (AID 434948;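 active means active in primary screen and both duplicates, each dropping signal beyond three positive-control SD with fluorescence still positive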); settings: HEK293 TRPC6, membrane potential dye fluorescence, at 10 µM, stimulated with maximal-effect acetylcholine; hits give high values
Short transient receptor potential channel 6 (Mus musculus), sequence (Q61143 whole entry, looked up): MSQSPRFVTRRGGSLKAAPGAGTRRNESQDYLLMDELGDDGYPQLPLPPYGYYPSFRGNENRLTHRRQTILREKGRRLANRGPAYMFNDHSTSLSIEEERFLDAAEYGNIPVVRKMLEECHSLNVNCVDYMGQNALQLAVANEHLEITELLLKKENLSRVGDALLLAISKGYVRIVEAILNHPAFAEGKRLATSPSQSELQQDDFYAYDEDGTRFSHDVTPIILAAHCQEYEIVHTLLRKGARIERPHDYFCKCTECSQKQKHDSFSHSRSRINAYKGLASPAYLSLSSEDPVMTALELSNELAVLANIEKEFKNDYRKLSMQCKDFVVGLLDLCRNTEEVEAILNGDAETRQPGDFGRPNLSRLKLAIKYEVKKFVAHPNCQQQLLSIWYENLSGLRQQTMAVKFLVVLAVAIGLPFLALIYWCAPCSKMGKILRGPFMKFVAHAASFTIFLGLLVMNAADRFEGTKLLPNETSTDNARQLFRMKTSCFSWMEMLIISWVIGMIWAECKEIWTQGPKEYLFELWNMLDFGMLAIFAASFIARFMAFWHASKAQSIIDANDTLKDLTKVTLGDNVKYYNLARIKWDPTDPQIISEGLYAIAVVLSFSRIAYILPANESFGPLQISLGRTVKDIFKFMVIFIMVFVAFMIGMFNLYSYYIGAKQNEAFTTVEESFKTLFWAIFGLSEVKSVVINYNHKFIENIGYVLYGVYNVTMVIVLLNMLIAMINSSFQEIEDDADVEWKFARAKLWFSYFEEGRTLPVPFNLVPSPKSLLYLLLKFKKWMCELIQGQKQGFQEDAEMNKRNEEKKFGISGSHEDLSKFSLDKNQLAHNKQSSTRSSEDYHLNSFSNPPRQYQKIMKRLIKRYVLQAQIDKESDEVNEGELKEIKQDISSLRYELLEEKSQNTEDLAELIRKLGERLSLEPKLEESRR

[10] = target: Short transient receptor potential channel 6 (Mus musculus) (UniProt Q61143); experiment: activation of mouse TRPC6 channel, confirmation, selectivity assay for TRPC4 activator project, cell-based, HEK293, membrane potential dye, duplicate (AID 434950;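 active means membrane potential signal rise above negative control mean plus 3 SD in both duplicates, also active in the earlier TRPC4 screen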;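 on activation: 0% = buffer only wells and 100% = acetylcholine maximal-effect wells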); settings: HEK293 TRPC6, membrane potential fluorescence, at 10 µM; hits give high values
[11] = target: Short transient receptor potential channel 6 (Mus musculus) (UniProt Q61143); experiment: TRPC6 potentiation by TRPC4 potentiator hits, confirmation, selectivity assay for TRPC4 potentiator project, HEK293 cells, membrane potential dye, duplicate (AID 434952); settings: HEK293 TRPC6, membrane potential dye fluorescence, at 10 µM, maximal acetylcholine added after compound; hits give high values
[12] = target: Short transient receptor potential channel 4 (Mus musculus) (UniProt Q9QUQ5); experiment: calcium flux activators in TRPC4/5HT1a cells, counter-screen for TRPC4 activator project, cell-based, second counter screen, HEK293 TRPC4/5HT1a, Fluo-4 (AID 434977;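 active means calcium signal rise above buffer-control mean plus 5 SD in both duplicates, and also a hit in the primary screen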;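 on activation: plate controls were assay buffer for no effect and maximal serotonin response for full effect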); settings: Fluo-4 calcium flux, at 10 µM; hits give high values
[13] = calcium flux inhibitors in TRPC4/5HT1a cells, confirmation, counter-screen for TRPC4 inhibitor project, cell-based, second counter screen, HEK293 TRPC4/5HT1a, Fluo-4 (AID 434978;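 active means primary screen active whose calcium signal fell more than 3 SD beyond the full-serotonin control mean in both duplicate plates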;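 further: serotonin given first at submaximal then at maximal dose after compound preincubation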); settings: Fluo-4 calcium flux, at 10 µM, serotonin added to trigger calcium flux; hits give high values
[14] = system: TRPC4 (mouse), co-expressed with 5HT1a in HEK293; experiment: calcium flux potentiators in TRPC4/5HT1a cells, confirmation, counter-screen for TRPC4 potentiator project, cell-based, second counter screen, HEK293 TRPC4/5HT1a, Fluo-4 (AID 434979;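 active means signal rise over 3 SD above mean of control wells given weak agonist, in both repeats and first screen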); settings: Fluo-4 calcium flux, at 10 µM, serotonin added at its EC20 dose; hits give high values
[15] = calcium flux activation in mu-opioid HEK293 cells, confirmation, counter-screen for TRPC4 activator project, cell-based, HEK293 mu-opioid receptor line (AID 449723;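 active means hit in primary screen, with calcium signal over 5 SD above buffer well mean in both duplicates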;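 further: counter screen cells carry the mu-opioid receptor alone and lack TRPC4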); settings: Fluo-4 calcium fluorescence, at 10 µM; hits give high values
[16] = calcium flux enhancement in mu-opioid HEK293 cells, confirmation, counter-screen for TRPC4 allosteric potentiator project, cell-based, HEK293 mu-opioid receptor line (AID 449724;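 active means calcium signal rise more than 3 SD above the low-dose agonist control mean, in both duplicate plates and the primary screen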); settings: Fluo-4 calcium flux, at 10 µM, compound added before EC20 DAMGO stimulus; hits give high values

CCN1CCCC1CNC(=O)c1cc2c(OC)cccc2[nH]1 (stereo not given)
active: activation [1] 136% | activation [10] 36.5%
inactive: outcome [2] | outcome [3] | outcome [4] | outcome [5] | outcome [6] | outcome [7] | outcome [8] | outcome [9] | outcome [11] | outcome [12] | outcome [13] | outcome [14] | outcome [15] | outcome [16]

CN(C)C(CNC(=O)Nc1cccc(Cl)c1)c1cccnc1 (stereo not given)
active: activation [2] 106% | activation [10] 30.5%
inactive: outcome [1] | outcome [3] | outcome [4] | outcome [5] | outcome [6] | outcome [7] | outcome [8] | outcome [9] | outcome [11] | outcome [12] | outcome [13] | outcome [14] | outcome [15] | outcome [16]

COc1ccc(/C=N/NC(=O)C2COc3ccccc3O2)cc1OC (stereo not given)
active: activation [1] 114% | activation [2] 59% | activation [10] 45% | activation [12] 52.1%
inactive: outcome [3] | outcome [4] | outcome [5] | outcome [6] | outcome [7] | outcome [8] | outcome [9] | outcome [11] | outcome [13] | outcome [14] | outcome [15] | outcome [16]

CCCN(CCC)CCNC(=O)CCC(=O)Nc1ccc2nc(N3CCOCC3)cc(C)c2c1
inactive: outcome [3] | outcome [4] | outcome [5] | outcome [6] | outcome [7] | outcome [8] | outcome [9] | outcome [10] | outcome [11] | outcome [13] | outcome [14] | outcome [15] | outcome [16]
active: activation [1] 99% | activation [2] 67% | activation [12] 35.6%

CCn1c(N2CCN(S(=O)(=O)CC)CC2)nc2ccccc21
inactive: outcome [2] | outcome [3] | outcome [4] | outcome [5] | outcome [6] | outcome [7] | outcome [8] | outcome [9] | outcome [10] | outcome [11] | outcome [13] | outcome [14] | outcome [15] | outcome [16]
active: activation [1] 96% | activation [12] 19.2%

Cc1ccccc1Cn1c(CN2CCc3ccccc3C2)nc2c1c(=O)n(C)c(=O)n2C
active: activation [1] 163% | potentiation [3] 6% | potentiation [4] 46% | activation [10] 71% | potentiation [14] 88.5%
inactive: outcome [2] | outcome [5] | outcome [6] | outcome [7] | outcome [8] | outcome [9] | outcome [11] | outcome [12] | outcome [13] | outcome [15] | outcome [16]

CN(C)C(CNC(=S)Nc1ccc(Cl)cc1)c1cccnc1 (stereo not given)
inactive: outcome [1] | outcome [3] | outcome [4] | outcome [5] | outcome [6] | outcome [7] | outcome [8] | outcome [9] | outcome [10] | outcome [11] | outcome [12] | outcome [13] | outcome [14] | outcome [15] | outcome [16]
active: activation [2] 118%

O=C1NCN(c2ccccc2)C12CCN(CCCC(c1ccc(F)cc1)c1ccc(F)cc1)CC2
active: activation [10] 31%
inactive: outcome [1] | outcome [2] | outcome [3] | outcome [4] | outcome [5] | outcome [6] | outcome [7] | outcome [8] | outcome [9] | outcome [11] | outcome [12] | outcome [13] | outcome [14] | outcome [15] | outcome [16]

CN1CCCC(OC(=O)c2cc(Br)ccc2Cl)C1 (stereo not given)
active: activation [1] 116% | activation [2] 87% | activation [10] 47% | activation [12] 43.7%
inactive: outcome [3] | outcome [4] | outcome [5] | outcome [6] | outcome [7] | outcome [8] | outcome [9] | outcome [11] | outcome [13] | outcome [14] | outcome [15] | outcome [16]

CN(C)C(CNC(=O)Cc1ccc([N+](=O)[O-])cc1)c1ccccc1 (stereo not given)
inactive: outcome [3] | outcome [4] | outcome [5] | outcome [6] | outcome [7] | outcome [8] | outcome [9] | outcome [10] | outcome [11] | outcome [12] | outcome [13] | outcome [14] | outcome [15] | outcome [16]
active: activation [1] 161% | activation [2] 124%

O=C(NC1CCN(Cc2ccccc2)CC1)C12CC3CC(CC(C3)C1)C2
active: activation [1] 166% | activation [10] 54% | activation [12] 61.6%
inactive: outcome [2] | outcome [3] | outcome [4] | outcome [5] | outcome [6] | outcome [7] | outcome [8] | outcome [9] | outcome [11] | outcome [13] | outcome [14] | outcome [15] | outcome [16]

Cc1cc(OCCn2ccnc2)cc(C)c1Cl
active: activation [1] 146% | activation [10] 42% | activation [12] 34.8%
inactive: outcome [2] | outcome [3] | outcome [4] | outcome [5] | outcome [6] | outcome [7] | outcome [8] | outcome [9] | outcome [11] | outcome [13] | outcome [14] | outcome [15] | outcome [16]

CCn1c(N2CCN(CC(=O)Nc3cccc(C)c3C)CC2)nc2ccccc21
active: activation [1] 120% | activation [2] 57% | activation [10] 56.5% | activation [12] 23.9%
inactive: outcome [3] | outcome [4] | outcome [5] | outcome [6] | outcome [7] | outcome [8] | outcome [9] | outcome [11] | outcome [13] | outcome [14] | outcome [15] | outcome [16]

NCCCNC(=O)c1cc2ccccc2[nH]1
inactive: outcome [2] | outcome [3] | outcome [4] | outcome [5] | outcome [6] | outcome [7] | outcome [8] | outcome [9] | outcome [10] | outcome [11] | outcome [13] | outcome [14] | outcome [15] | outcome [16]
active: activation [1] 220% | activation [12] 6.83%

COc1ccc(Cl)cc1C(=O)Nc1ccccc1N1CCN(C)CC1
active: activation [1] 120% | activation [12] 16%
inactive: outcome [2] | outcome [3] | outcome [4] | outcome [5] | outcome [6] | outcome [7] | outcome [8] | outcome [9] | outcome [10] | outcome [11] | outcome [13] | outcome [14] | outcome [15] | outcome [16]
